Screening data from PubChem BioAssay.
HCMV inh – blocks human cytomegalovirus replication; HFF cells, HCMV-luciferase reporter, 72 h; active compounds read low; activity change, negative = inhibition, % at 57.5 µM; hit rate 4.5% among 410,000; AID 1259415; in the data active = activity change below about -60%; inconclusive = no clear call, values can overlap the other calls; inactive = above about -39%
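Steps: HFFs plated, 16 h 37C; compounds added; HCMV-luciferase added to MOI 1 PFU/cell; 72 h 37C; OneGlo reagent, 5 min room temperature; luminescence read, normalized to controls.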
AmpC detergent – inhibitors of E. coli AmpC beta-lactamase with detergent; AmpC hydrolysis of nitrocefin, absorbance 480 nm, 0.01% Triton; Potency, µM (titrated, usually from 114 µM), most hits filed as inhibitors; hit rate 0.041% among 370,000; note: nearly all actives have a fitted effect of over 25% in size
Target sequence (P00811 whole entry, looked up): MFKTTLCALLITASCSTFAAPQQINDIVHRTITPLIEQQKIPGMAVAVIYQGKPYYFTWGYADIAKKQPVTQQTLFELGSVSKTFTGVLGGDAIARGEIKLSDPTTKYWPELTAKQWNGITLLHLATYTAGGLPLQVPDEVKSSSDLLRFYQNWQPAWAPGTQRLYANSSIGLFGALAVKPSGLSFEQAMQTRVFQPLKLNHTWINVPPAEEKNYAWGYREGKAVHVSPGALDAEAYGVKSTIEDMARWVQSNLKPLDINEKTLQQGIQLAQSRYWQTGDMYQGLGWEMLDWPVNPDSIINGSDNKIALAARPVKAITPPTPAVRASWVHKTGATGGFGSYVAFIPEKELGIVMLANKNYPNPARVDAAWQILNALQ
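20 mM phosphate pH 7.0 + 0.01% (detergent screen) or 0.0001% Triton X-100; 5.3 nM AmpC reagent; cpd preinc 15 min RT; nitrocefin (800 uM stock) to start; A480 q20 s × 4 min; Activity was normalised to no-enzyme and no-compound control wells.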
HCV inhibitor – HCV inhibition. Huh7.5.1 HCVcc-Cre infection, luciferase reporter, 44 h. Potency, µM (series often up to 41.8 µM), hits mostly inhibitors. hit rate 3.4% among 340,000. AID 651820
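Cells (1,000/well) were plated 4 h before compound, then infected with HCVcc-Cre virus (~0.5 moi). After 44 h further culture, infection was read as luciferase luminescence following a 15 min substrate incubation at room temperature.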
FMDV antiviral – blocks foot and mouth disease virus; FMDV antiviral cell-based qHTS; AID 1159524; Potency, µM (series often up to 57.9 µM), hits mostly inhibitors; hit rate 1.2% among 410,000; calls by dose curve; tested in HEK293T cells; note: read-out not given here; nearly all actives have a fitted effect of over 45% in size
AmpC inh no detg – AmpC beta-lactamase inhibition without detergent | P00811 | AmpC nitrocefin hydrolysis, absorbance 480 nm, 0.0001% Triton | Potency, µM (doses to about 57.1 µM), usual class: inhibitors | hit rate 0.52% among 330,000 | AID 485341; note: nearly all actives have a fitted effect of over 20% in size
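20 mM phosphate pH 7.0 + 0.01% (detergent screen) or 0.0001% Triton X-100; 5.3 nM AmpC reagent; cpd preinc 15 min RT; nitrocefin (800 uM stock) to start; A480 q20 s × 4 min; Activity was normalised to no-enzyme and no-compound control wells.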
Hits are given with their value; - = inactive; ? = inconclusive; . = no result shown; + = active, no number; ! = a repeat was not active. In the library only some 7.3% were active in any assay of this set; here they are far more common. Unless noted, calls come from the whole dose curve; as a rule, active = well fitted curve in the direction sought with a large enough effect; inconclusive = small, poorly fitted or top-dose-only effect, or another doubt; inactive = no such curve, though single readings can be large; an effect the other way counts as inactive or inconclusive.

SMILES	HCMV inh	AmpC detergent	HCV inhibitor	FMDV antiviral	AmpC inh no detg
CCOc1ccc(OCCSc2nc(-c3ccccc3)cc(=O)[nH]2)cc1	-103.7	-	-	-	-
COc1ccc(-c2cc(C(=O)N3CCN(c4ncccn4)CC3)c3ccccc3n2)cc1	-	-	?	-	-
CCOCCCn1c(SCC(=O)Nc2cccc(OC)c2)nc2ccccc2c1=O	-73!	-	?	-	-
COc1cccc(CNC(=O)COC(=O)c2ccc(-c3ccc(O)cc3)cc2)c1	-	.	.	-	.
O=C(COc1ccc(C(=S)N2CCCC2)cc1)Nc1ccc(F)cc1	?	?	-	-	-
O=C(COC(=O)C1CC2CCCC(C1)C2=O)NNC(=O)c1ccccc1Br (centres undefined)	-	-	-	-	-
O=C(Nc1nc(-c2ccc(S(=O)(=O)N3CCCCCC3)cc2)cs1)c1ccccc1	-72.9	-	?	11.2µM	-
COc1cc2ccccc2c2c1CCCC2=O	-	-	13µM	-	-
O=c1c2ccccc2nc2n1CCS2(=O)=O	-	-	-	32µM	-
O=[N+]([O-])c1ccc(O)c(Nc2ncnc3ccccc23)c1	-	-	-	-	-
NC(=O)c1ccccc1OC1CCC1	-	-	-	-	-
O=c1ccc2c(o1)/C(=C/C=C(Cl)Cl)CCC2	-	-	16µM	-	-
CCn1c2ccccc2c2cc(NC(C)=O)ccc21	-	?	?	-	-
CCCCCn1c(CN2CCN(Cc3ccccc3)CC2)nc2c1c(=O)[nH]c(=O)n2C	-69	-	-	-	-
O=C(Nc1nc(-c2ccccn2)cs1)c1ccc([N+](=O)[O-])o1	-	-	8.9µM	-	-
CC(=O)N1CCCc2cc(S(=O)(=O)N3CCC(C(=O)NCc4ccccc4)CC3)ccc21	-	-	.	-	.
Oc1ccc(Cl)cc1Cc1cc(Cl)ccc1O	-89	-	?	?	-
O=C(COc1cccc(C(F)(F)F)c1)Nc1ccc(S(=O)(=O)N2CCCCC2)cc1	-	-	25µM	?	-
O=C(Nc1nc(-c2ccc(S(=O)(=O)N3CCCC3)cc2)cs1)C1COc2ccccc2O1 (centres undefined)	?	-	2.24µM	?	-
O=C(NCCn1ccc2ccccc21)c1ccc(S(=O)(=O)N2CCCCC2)cc1	-67	-	?	?	-
COc1ccc2c(c1OC)C(=O)OC2Nc1nc(-c2ccc([N+](=O)[O-])cc2)cs1 (centres undefined)	-	-	-	-	-
CCC1C=CC=CC[C@H](C)[C@@H](O)[C@](C)(O)C(=O)[C@@H](C)[C@H](O)[C@@H](C)C(=O)[C@H](C)[C@@H](O)[C@H](C)C=CC(=O)OC2[C@@H](C)C(CC1)OC1(CC[C@@H](C)C(C[C@H](C)O)O1)[C@@H]2C (some centres undefined)	.	?	0.89µM	.	-
Cc1cccc(C(=O)N2CCOc3ccc(CN(C)Cc4cc(C5CC5)n[nH]4)cc3C2)n1	.	.	.	-	.
COc1ccccc1NC(=O)C(C)OC(=O)C1CCN(S(=O)(=O)c2ccccc2C(F)(F)F)CC1 (centres undefined)	-	.	-	-	.
Cc1ccc(Cl)cc1NC(=O)c1ccc(Cn2cc(Cl)cn2)cc1	?	-	?	-	11µM
SMILES	HCMV inh	AmpC detergent	HCV inhibitor	FMDV antiviral	AmpC inh no detg
Nc1c(Cl)cc(-c2csc(N3CCCC3c3nc4cc(Cl)c(Cl)cc4n3CCCO)n2)cc1Cl (centres undefined)	-	.	2µM	-	.
COc1ccccc1C(=O)NCC(=O)N/N=C/c1cccc(Cl)c1	-	-	-	-	-
CC(C(=O)c1ccc(-c2ccccc2)cc1)[n+]1cccc(NC(=O)c2ccccc2)c1 (centres undefined)	-99	-	-	-	-
Cc1cccc2c1N[C@H](/C=C/C(=O)OC(C)(C)C)C2	-	.	.	.	.
O=C(COc1cccc(C(F)(F)F)c1)Nc1cccnc1	-85	?	-	-	-
O=C(C=Cc1ccccc1)NCCNC(=O)C=Cc1ccccc1	-68.9	.	-	-	.
COc1cccc(/C=C/c2ccc3cccc(O)c3n2)c1OC	-	-	10µM	-	-
CCN(CC)C1CCN(C(=O)c2cnn(-c3nccc(-c4ccco4)n3)c2C(C)C)C1 (centres undefined)	.	.	.	-	.
COCCNc1ccc([N+](=O)[O-])cc1C(=O)NC1CCCc2ccccc21 (centres undefined)	-	-	12.6µM	-	-
NC(CSCSCC(N)C(=O)O)C(=O)O (centres undefined)	.	.	.	-	.
CCCN(C(=O)COC(=O)CCC(=O)c1ccccc1)c1c(N)n(Cc2ccccc2)c(=O)[nH]c1=O	-	.	.	-	.
O=[N+]([O-])c1ccc(N/N=C/c2cccc(O)c2O)c(S(=O)(=O)N2CCOCC2)c1	-	-	2.8µM	?	11µM
CCOC(=O)c1ccc(N2C(=O)c3[nH]nc(-c4ccc(OC)cc4)c3C2c2ccc(C)cc2)cc1 (centres undefined)	-82.7	-	.	-	.
COc1ccc(-c2cc(C(=O)Nc3cnn(Cc4ccc(F)cc4)c3)no2)cc1OC	-	-	.	-	.
COc1cccc(NC(=O)c2nc(S(C)(=O)=O)ncc2Cl)c1	-103	-	?	22µM	-
CCn1c(SCc2ccccc2F)nc(=O)c2c(C(=O)OC)cc(C3CC3)nc21	-	-	.	-	.
Cc1c(C(=O)O)sc(S(=O)(=O)N2CCN(C(=O)Cc3ccc(F)cc3)CC2)c1C(=O)O	-	-	-	-	-
COc1ccc(C(=O)NC2CCCc3ccccc32)cc1 (centres undefined)	-70.4	-	-	-	-
COc1ccc(-c2cn3nc(N4CCC(C(=O)Nc5ccc(C)cc5)CC4)sc3n2)cc1	-	-	.	-	.
COc1ccccc1Nc1nnc(SCC(=O)NC2CC2)s1	-	-	-	-	-
CCn1c2ccccc2c2cc(NC(=O)c3cccc(OC)c3)ccc21	-	-	11µM	-	?
CCCNC(=O)N1[C@H]2CC[C@@H]1C(C(=O)OC)=C(c1ccc(F)cc1F)C2	-	-	-	-	-
Cc1nn(C(C)(C)C)c(C)c1/C=N/OC(=O)Nc1ccc(Cl)cc1	-101	-	?	5.6µM	-
CCOC(=O)c1cccc(NC(=O)COc2ccc([N+](=O)[O-])cc2)c1	-	-	?	.	-
COC(=O)C1=C(c2ccc(F)cc2OCc2ccccc2)C[C@@H]2CC[C@H]1N2C(=O)N1CCCC1	-	-	11µM	?	-
SMILES	HCMV inh	AmpC detergent	HCV inhibitor	FMDV antiviral	AmpC inh no detg
COc1ccc(C(=O)Nc2cnn(Cc3c(F)cccc3Cl)c2)cc1OC	-	-	13µM	-	-
Cc1cc(C)c(C#N)c(SCc2ccc([N+](=O)[O-])cc2)n1	-	-	-	-	-
O=C(/C=C/c1cccc2ccccc12)c1ccncc1	-83	-	16µM	14µM	-
O=C(COc1ccc(C(=O)NCc2cccnc2)cc1)Nc1cccc(C(F)(F)F)c1	-	-	?	?	-
COC(=O)C(=Cc1ccccc1[N+](=O)[O-])C(=O)OC	-96	?	?	16µM	-
CCCCCCCCCCCCCCCCn1cc[n+](CC(C)=O)c1	.	-	?	?	-
CCN1CCN(C(c2cc3cccc(C)c3[nH]c2=O)c2nnnn2Cc2ccccc2)CC1 (centres undefined)	-	?	-	-	-
Cc1cccc(-c2nc(CN3CCN(C(=O)C4CCCO4)CC3)cs2)c1 (centres undefined)	-	-	?	-	-
COc1ccccc1-c1ccnc(-n2ncc(C(=O)NCCc3ccccn3)c2C)n1	.	.	.	-	.
O=C(NCc1ccccc1F)[C@H]1[C@H](CO)[C@H]2Cn3c(cccc3=O)[C@H]2N1CC1CC1	-	.	.	.	.
Cc1cccc(-c2noc(CN(C(=O)c3ccc4c(c3)OCO4)C(C)C)n2)c1	-	-	?	?	-
